Bioassay records: PubChem, several laboratories
IEC-6 cytotox – cytotoxicity in IEC-6 intestinal epithelial cells, primary screen, cytotoxicity control for KLF5 inhibitor project, cell-based, luminescence. hit rate 0.78% among 290,000. AID 1825, 2009. inhibition, % at 5 µM. IEC-6 cytotoxicity, luminescence viability; in the data active = inhibition above about 22%;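 also: 0% = plate median of test compound wells and 100% = cytotoxic reference compound wells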
APP transl inh – inhibitors of APP translation via 5'UTR reporter, primary screen, APP 5'UTR luciferase, SH-SY5Y cells. SH-SY5Y APP 5'UTR-luciferase reporter, luminescence. inhibition, % at 2 µM. hit rate 0.82% among 190,000. AID 1285, 2008;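 active = inhibition above a set limit, derived from the sample mean plus 3 SD, cut at about 45% in these data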
aSyn UTR inh – MLPCN primary screen, SNCA 5' untranslated region. inhibition, % (tested at 7.5 µM). alpha-synuclein 5'UTR reporter, inhibitor activity. hit rate 0.82% among 300,000; in the data active = inhibition above about 60%;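 also: H4 neuroglioblastoma cells stably carrying SNCA 5'UTR luciferase fusion; 0% = DMSO wells and 100% = positive control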
KLF5 inhibitor – KLF5 expression inhibitors, primary screen, DLD-1 cells, luminescence. DLD-1 KLF5 promoter-luciferase reporter. inhibition, % at 5 µM. hit rate 0.23% among 290,000;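 active = inhibition above a per-plate limit of that plate's mean compound inhibition plus 3 SD, cut at about 60% in these data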;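 also: 0% = DMSO wells and 100% = LY294002 at 200 µM; higher means less KLF5 promoter-driven luciferase light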
BaF3 tox – parental Ba/F3 cell viability inhibition, counter-screen for JAK2V617F inhibitor project, murine pro-B, CellTiter-Glo luminescence. CellTiter-Glo ATP luminescence. inhibition, % at 5.6 µM. hit rate 1.1% among 220,000;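 active = inhibition above a per-campaign cutoff, the mean inhibition of all tested compounds plus 3 SD, cut at about 27% in these data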;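 also: 0% = DMSO wells and 100% = JAK Inhibitor I control wells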
Ba/F3 V617F tox – reduced viability of JAK2V617F-dependent Ba/F3 cells, primary screen, JAK2V617F inhibitor project, cell-based, Ba/F3 EpoR-JAK2V617F, luminescence; hit rate 1.1% among 220,000; AID 1446, 2008; ATP luminescence; inhibition, % at 5.6 µM;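 active = inhibition above the campaign mean plus 3 SD over all tested compounds, cut at about 24% in these data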;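 also: cytokine-independent growth of Ba/F3 cells driven by EpoR plus mutant JAK2; 0% = DMSO-treated cells and 100% = JAK inhibitor I control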
* marks the source's active call; other numbers are inactive results; x = no result given. Hits are enriched below; roughly 2.2% of the tested compounds scored in any of these assays.

SMILES	IEC-6 cytotox	APP transl inh	aSyn UTR inh	KLF5 inhibitor	BaF3 tox	Ba/F3 V617F tox
Cc1cc(C(=O)N/N=C/c2cccc3ccccc23)c(C)o1	6.4	x	-62.0	-60.5	x	x
CCOc1cccc(/C=N/Nc2ccc(S(=O)(=O)N(CC)CC)cn2)c1O	3.9	82.9*	88.2*	17.7	2.0	-2.6
O=C(NC1CCCCC1)C(c1ccc(F)cc1)N(C(=O)c1csnn1)C1CC1 (centres undefined)	1.0	x	-0.6	-1.0	x	x
CC1(C)CC(=NNC(=O)c2n[nH]c3c2CCC3)CC(C)(C)N1	3.4	82.1*	-26.2	-5.0	3.4	1.3
O=C(Nc1cccc(F)c1)c1ccc(S(=O)(=O)N2CCCCC2)cc1	-1.6	x	-2.2	-10.4	x	x
COc1cccc(Oc2ccc(S(=O)(=O)N3CCCC3)cc2[N+](=O)[O-])c1	-4.2	x	-10.7	-58.9	x	x
O=C(Nc1ccc(N2CCCC2)cc1)c1ccc(Br)o1	1.6	-56.6	-33.4	-77.2	2.5	2.6
CC(C)CNC(=O)c1coc(=O)c(Br)c1	5.2	46.6*	-87.3	15.9	0.4	-1.4
COc1ccc(N(C(=O)c2ccco2)C(C(=O)NC2CCCCC2)c2cccs2)cc1OC (centres undefined)	-0.9	-2.9	5.4	-22.6	-0.6	-2.1
CCOC(=O)c1c2c(n(C)c1C)C(=O)C(=O)c1ccc(Br)cc1-2	3.7	-5.3	110.5*	-12.9	-1.9	-2.7
C/C=C/COC(=O)c1[nH]c2c(c1C)C(=O)CC(c1ccc(N(C)C)cc1)C2 (centres undefined)	4.4	-17.5	-14.9	-12.4	3.9	0.5
COc1cc(/C=C/c2noc(-c3ccccc3O)n2)cc(OC)c1OC	-5.2	-52.0	-145.6	-10.9	4.5	-2.0
Cc1cc(C(=O)N/N=C/c2ccc([N+](=O)[O-])s2)n[nH]1	3.4	x	79.3*	12.0	2.8	6.4
CC1(C)CC(=O)C(C(C2=C(O)CC(C)(C)CC2=O)c2ccc(O)c([N+](=O)[O-])c2)=C(O)C1	-5.3	-17.9	0.0	-19.0	94.3*	3.3
N#CC(c1cccc(Cl)c1)c1ccc2c(C(F)(F)F)cc(C(F)(F)F)nc2n1 (centres undefined)	1.1	8.5	97.0*	8.9	-0.8	-3.8
CC(=O)Cn1ncc(Br)c(Br)c1=O	101.7*	96.6*	-87.4	-33.1	-3.3	5.3
Fc1ccc(-n2cc(-c3ccccc3)[n+]3c2SCC3)cc1	-4.9	-4.0	-9.7	-11.7	78.9*	48.7*
COc1cc(/C=N/NC(N)=S)cc(Br)c1OCc1ccccc1F	9.0	-19.6	-74.0	-19.9	53.1*	65.1*
Cc1ccc(-c2cc3cccc[n+]3cc2-c2ccc(C)cc2)cc1	27.6*	6.2	50.6	14.6	78.8*	95.7*
ON/C=N/C(=S)Nc1ncc(C(F)(F)F)cc1Cl	2.7	2.1	14.9	-64.5	62.0*	55.6*
CCN(CC)S(=O)(=O)c1ccc(N2CCOCC2)c(NC(=O)c2cc(-c3ccccn3)nc3ccccc23)c1	-0.6	39.1	88.4*	9.6	9.8	-1.7
CCC(=O)N1CCCc2cc(S(=O)(=O)CCC(=O)Nc3ccccc3C)ccc21	3.4	x	4.0	-20.3	x	x
O=C(Cc1ccccc1)N/N=C/c1ccc([N+](=O)[O-])s1	6.8	1.8	16.5	-10.0	7.4	4.0
Cc1nsc2c1ccc1ccccc12	-5.2	-1.6	-8.5	-16.3	1.7	-5.8
COCCNC(=O)CN1CCC(NC(=O)c2ccco2)CC1	-3.1	-5.0	13.2	-22.6	45.7*	0.6
Cc1ccc(N/C(N)=N/c2nc(CSc3nnc(C)s3)cc(=O)[nH]2)c(C)c1	9.4	93.4*	83.5*	-29.0	3.6	-0.7
COc1cccc(C(=O)C2=NN(C(C)=O)CC2c2ccco2)c1 (centres undefined)	3.7	-3.1	17.9	-48.1	38.5*	-4.9
